These results are taken from PubChem BioAssay (Tox21).

The structures appear in SMILES notation. Calls of active or inactive are those of the source. Where a call stands in place of a potency, no number is given. Calls follow the shape of the dose curve; as a rule, active = well fitted activation curve with a large enough effect in the repeat runs; inconclusive = weak or mixed curves; inactive = flat fitted curve, though single readings scatter.

This assay in a line: A CellTox Green Cytotoxicity Assay to monitor cytotoxicity in HEK293 cells - 0 hour (AID 1224869). Also: nearly all actives have a fitted effect of over 50% in size. Conditions: CellTox Green fluorescence; series mostly up to 76.8 µM. The text has this:
National Center for Advancing Translational Sciences [NCATS]
NIH Chemical Genomics Center [NCGC]
U.S. Environmental Protection Agency [EPA]
National Institutes of Environmental Health Sciences [NIEHS]
National Toxicology Program [NTP]
Cell-based models are critical for drug discovery. Determining the natural cytotoxic effects resulting from test compounds is an essential research activity. A CellTox Green Cytotoxicity Assay to monitor cytotoxicity in real time of continues cell culture during 40 hours of the compound treatment was used to screen Tox21 10K library compounds in Hek293 cells. CellTox Green Cytotoxicity Assay is a nonlytic, homogeneous, biofluorescent method to measure cytotoxicity in cell culture after experimental manipulation. The assay system uses a proprietary asymmetric cyanine dye that is excluded from viable cells but preferentially stains the dead cell's DNA. […] Viable cells produce no appreciable increases in fluorescence. Therefore, the fluorescence signal produced by the binding interaction with dead cell DNA is proportional to cytotoxicity.
The mixture of Hek293 cell suspension and reagents were dispensed at 600cells/6 ul/well in 1536-well tissue culture treated black solid bottom plates using a Multidrop dispenser. After the assay plates were incubated at a 37 C/5% CO2 incubator for 5 hours, 23 nL of compounds dissolved in DMSO, positive and negative controls was transferred to the assay plate by a pintool work station. The plates were incubated at 37 C for 40 hours. The fluorescence intensity were measured at 0h, 8h, 16h, 24h, 32h and 40h time points using ViewLux plate reader during compound treatment.
For `CC[N+]1(C)CCCC(OC(=O)C(O)(c2ccccc2)c2ccccc2)C1` (stereo not given), the Potency result is “inactive”.
With `CCCCC(CC)COC(=O)c1c(Br)c(Br)c(Br)c(Br)c1C(=O)OCC(CC)CCCC` (stereo not given), the Potency entry is “inactive”.
The result for `CCCCOC(=O)CCC(=O)OCCCC` reads “inactive”; that for `CN(C)C(=O)Nc1cccc(OC(=O)NC(C)(C)C)c1`, “inactive”.
The result for `Cc1cnc(C2=NC(C)(C(C)C)C(=O)N2)c(C(=O)O)c1` (stereo not given) reads “inactive”; that for `C[C@]12CC[C@H]3[C@@H](CCC4=CC(=O)CC[C@@H]43)[C@@H]1CC[C@@H]2OC(=O)CCc1ccccc1`, “inactive”; that for `CCCCCl`, “inactive”.
The result for `CCOP(=S)(OCC)SCSc1cc(Cl)ccc1Cl` reads “inactive”; that for `C[N+]1(CCF)[C@@H]2CC[C@H]1CC(OC(=O)C(O)(c1ccccc1)c1ccccc1)C2` (stereo not given in full), “inactive”.
Regarding `OCCCl`, the Potency entry is “inactive”.
Regarding `O=C(CCl)CCl`, the Potency result was “inactive”.
In the case of `CCCCNC(=O)OCC#CI` it was “inactive”.
Consider `Cc1nc2ccccc2c(=O)n1-c1ccccc1Cl`, for which the Potency result is “inactive”.
In the case of `CC(C)(c1ccccc1)c1cc(-n2nc3ccccc3n2)c(O)c(C(C)(C)c2ccccc2)c1`, the Potency result is “inactive”.
`Cc1ccc(N)c(C)c1`: the Potency entry is “inactive”.
As to `C1CCNCC1`, the Potency entry is “inactive”.
The result for `CC(C)OC(=O)Cc1ccccc1` reads “inactive”; that for `CCC(=O)O[C@@H]1C=C2CCC3C(CCC4(C)C3CC[C@@H]4OC(=O)CC)C2CC1` (stereo not given in full), “inactive”; that for `C[Si](Cn1cncn1)(c1ccc(F)cc1)c1ccc(F)cc1`, “inactive”.
In the case of `C=CCN1C[C@H](C)N([C@H](c2ccc(C(=O)N(CC)CC)cc2)c2cccc(OC)c2)C[C@H]1C` it was “inactive”; in that of `C=CC(=O)NC(C)(C)CC(C)=O`, “inactive”; in that of `O=C(O)C(F)(F)C(F)(F)C(F)(F)C(F)(F)C(F)(F)C(F)(F)C(F)(F)C(F)(F)F`, “inactive”.
In the case of `CCOP(=O)(O)C(N)=O` it was “inactive”; in that of `CN1C[C@H](C(=O)N[C@]2(C)O[C@@]3(O)[C@@H]4CCCN4C(=O)[C@H](Cc4ccccc4)N3C2=O)C=C2c3cccc4[nH]cc(c34)C[C@H]21`, “inactive”; in that of `O=C(O)c1ccc(=O)[nH]c1`, “inactive”.
For `CCOC(C(=O)OCCN(C)C)(c1ccccc1)c1ccccc1`, the Potency entry was “inactive”.
In the case of `O=C1c2ccccc2C(=O)N1SC(Cl)(Cl)Cl` it was “inactive”; in that of `CON(C)C(=O)Nc1ccc(Cl)cc1`, “inactive”; in that of `C=CCc1ccc(OC(=O)Cc2ccccc2)c(OC)c1`, “inactive”.
In the case of `O=C(Cc1ccccc1)OCCc1ccccc1` it was “inactive”; in that of `OCCSSCCO`, “inactive”; in that of `CC(C)[C@@H](C(=O)O[C@@H](C#N)c1cccc(Oc2ccccc2)c1)c1ccc(Cl)cc1`, “inactive”.
For `FC(Cl)(Cl)C(F)(Cl)Cl`, the Potency entry is “inactive”.
`C=CCSSCC=C`: the Potency entry was “inactive”.
In the case of `Cc1cccc(C)c1NC1=NCCCS1` it was “inactive”; in that of `CCCC[N+](CCCC)(CCCC)CCCC`, “inactive”; in that of `c1ccc2c(c1)-c1cccc3cccc-2c13`, “inactive”.
Take `C#C[C@]1(O)CC[C@H]2[C@@H]3CCC4=CC(=O)CCC4=C3C=C[C@@]21CC`: the Potency result is “inactive”.
The result for `C=CC(C)(CCC=C(C)C)OC(=O)c1ccccc1N` (stereo not given) reads “inactive”.
In the case of `C=CCOC(=O)C(C)(C)OC(=O)c1cc(-n2c(=O)cc(C(F)(F)F)n(C)c2=O)ccc1Cl` it was “inactive”.
